Compound activity from PubChem BioAssay.
Myeloid diff MLP – promotes myeloid progenitor differentiation. actives 1% (n = 360,000). AID 624256. ER-HoxA9 myeloid progenitors, lysozyme-GFP differentiation, flow cytometry. calls only at 10 µM;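 active = normalized GFP-positive differentiation at or above the plate's own cutoff, the solvent-only control mean plus 3 SD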;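 note: cells exposed to compound for four days before flow analysis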
TLR4-MyD88 BLA – blocks binding of human TLR4 to MyD88 | AID 861 | HeLa CL3-4 TLR4/MyD88 BLA complementation, FRET ratio | inhibition, % at 8.4 µM | actives 0.18% (n = 200,000); in the data active = inhibition above about 25%;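 note: 0% = vehicle and 100% = reference inhibitor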
TLR9-MyD88 block – TLR9-MyD88 interaction inhibition. actives 0.21% (n = 340,000). Q9NR96+Q99836. CHO BLA complementation TLR9-MyD88, CCF4 FRET ratio. AID 504734. inhibition, % at 4.98 µM;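 active = inhibition above the mean over all tested compounds plus 3 SD, cut at about 21% in these data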;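 note: 0% = DMSO only wells and 100% = clavulanate BLA inhibitor control wells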
NOD2 RIPK2 PPI – NOD2-RIPK2 protein interaction inhibition | AID 624267 | actives 0.38% (n = 360,000) | CHO BLA complementation NOD2-RIPK2, CCF4 ratio | inhibition, % at 4.98 µM | O43353; in the data active = inhibition above about 21%;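 note: 0% = vehicle only and 100% = reference blocker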
Target sequence (O43353 whole entry, looked up): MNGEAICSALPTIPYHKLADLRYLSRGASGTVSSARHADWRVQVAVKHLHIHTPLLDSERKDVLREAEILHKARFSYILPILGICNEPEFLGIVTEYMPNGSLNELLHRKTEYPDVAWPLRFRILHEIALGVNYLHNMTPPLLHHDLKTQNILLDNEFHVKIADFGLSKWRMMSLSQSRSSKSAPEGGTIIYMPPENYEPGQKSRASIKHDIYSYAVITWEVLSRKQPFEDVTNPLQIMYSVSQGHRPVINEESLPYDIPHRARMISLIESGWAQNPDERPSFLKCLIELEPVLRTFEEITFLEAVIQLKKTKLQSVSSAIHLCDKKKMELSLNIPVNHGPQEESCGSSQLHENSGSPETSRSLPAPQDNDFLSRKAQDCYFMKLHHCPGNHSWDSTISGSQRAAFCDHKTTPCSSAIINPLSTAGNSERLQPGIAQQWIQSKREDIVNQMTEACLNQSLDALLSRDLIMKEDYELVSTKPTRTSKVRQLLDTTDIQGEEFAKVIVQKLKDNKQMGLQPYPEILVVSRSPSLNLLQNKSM
Myeloid diff – myeloid differentiation induction | AID 651706 | ER-HoxA9 myeloid progenitors, GFP/Mac1 double-positive flow | actives 2% (n = 2,300) | calls only | shares compounds with Myeloid diff MLP;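 active = share of green or green-and-red cells above 9 and 9% in run 1 or 4 and 3% in run 2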
GFP autofluor – flagged as fluorescent in myeloid differentiation counter-screen; shares compounds with Myeloid diff MLP; ER-HoxA9 myeloid progenitors, no estrogen, GFP autofluorescence flow cytometry; vehicle wells 0%, positive control 100%; fluorescence response, % (no concentration beside the values); actives 7.4% (n = 2,300); AID 651707;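 active = over 5% cells positive for green fluorescent reporter, or over 2% positive for both it and APC stain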;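 note: range taken on the double positive population between DMSO and positive control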
Starred values were filed as active, the others as inactive; i = inactive; . = no result shown; + = active, no number. Shown are actives, neighbours in structure and some others; about 1.5% of the full set was active somewhere.

SMILES | Myeloid diff MLP | TLR4-MyD88 BLA | TLR9-MyD88 block | NOD2 RIPK2 PPI | Myeloid diff | GFP autofluor
COc1ccc(CCn2c(C)cc(C(=O)COC(=O)c3ccc(NC(=O)CC#N)cc3)c2C)cc1 | i | . | -5.7 | -14.2 | . | .
O=C(Nc1ncccc1O)c1ccc(S(=O)(=O)Nc2ccccc2)cc1 | + | . | 1.9 | 0.2 | i | 1.0
c1ccc(C2=Nn3c(nnc3-c3ccccn3)SC2)cc1 | i | 6.9 | -4.4 | -7.9 | i | 0.0
COc1cccc(Nc2nc(N)nc(-c3oc4ccccc4c3C)n2)c1 | i | 5.9 | 6.5 | -2.1 | . | .
COC(=O)c1ccc(N=Cc2c(C(F)(F)F)[nH]n(C)c2=O)cc1 | i | -12.6 | -1.6 | -12.9 | . | .
CCCCN1CCCCC1(C)C(=O)NCc1ccc2c(c1)OCO2 (stereo not given) | i | . | . | 3.8 | . | .
COc1ccc(-c2sc3cc4c(cc3c2C#Cc2cncn2C)OCO4)cc1 | . | . | 6.7 | -5.0 | . | .
COC(=O)C[C@@H]1OC[C@H](CO)N1S(=O)(=O)c1ccc(C)cc1 | i | . | . | 2.0 | . | .
COc1cc(C(=O)OC(C)C(=O)N2CCCC2)cc2c1OCCO2 (stereo not given) | i | . | 2.9 | -9.2 | i | 0.0
COc1ccccc1CN1C(=O)C2CC=CCC2C1=O (stereo not given) | i | 3.6 | 15.2 | -8.4 | i | 1.2
Nc1c(Cl)cc2c(c1Br)Cc1ccccc1-2 | i | . | -2.8 | -1.0 | . | .
COC(=O)CC1Nc2ccccc2SC1=O (stereo not given) | i | 11.7 | -12.5 | -6.7 | i | 0.0
CC1C(=O)N(Cc2cn(CCC3OCCCO3)nn2)CCS(=O)(=O)N1Cc1ccc(-c2ccc(Cl)c(Cl)c2)cc1 (stereo not given) | i | . | -1.9 | 1.4 | . | .
Cc1cc(C)c(NN=c2c(=O)c3ccccc3c2=O)c(C)c1 | + | -8.6 | 16.3 | -7.0 | i | 0.0
Cc1ccc2nc(C3CCCCC3)c(Cc3ccccc3)n2c1 | i | . | . | -5.3 | . | .
COCc1c(C)cc(C)c(/C=N/O)c1C | i | -4.1 | -9.7 | 1.1 | i | 1.5
CCCOc1ccc2[nH]cc(C(=O)O)c(=O)c2c1 | i | 6.2 | 1.4 | -8.7 | i | 0.4
COCCN(C(=O)CSc1nc2ccccc2s1)c1c(N)n(Cc2ccccc2)c(=O)[nH]c1=O | + | . | -1.1 | -2.5 | i | 3.2
C=CCN(c1ccccc1OC)S(=O)(=O)c1ccc(Cl)c(C(=O)NCc2ccco2)c1 | + | . | 6.3 | 8.8 | i | 0.0
Cc1csc(SCc2nnc(-c3ccccc3Br)o2)n1 | i | 1.4 | -7.1 | -14.9 | i | 0.0
O=C1C2C3C=CC(CC3)C2C(=O)N1c1ccccc1 (stereo not given) | i | . | 7.0 | -1.0 | . | .
C(=N\N(c1ccccc1)c1ccccc1)/c1ccc(N2CCOCC2)s1 | + | -0.3 | 6.7 | 10.0 | i | 0.0
CC1(C)Cn2c(nnc2-c2cccc(O)c2)S1 | + | -5.5 | 1.3 | -3.0 | i | 0.0
Cc1nc(C(F)(F)F)ccc1C(=O)N1CCC1(C)C(=O)NS(C)(=O)=O (stereo not given) | i | . | . | 0.8 | . | .
Cc1cc(Nc2cccc([N+](=O)[O-])c2)c2cccc(C)c2n1 | i | . | . | -5.8 | . | .
SMILES | Myeloid diff MLP | TLR4-MyD88 BLA | TLR9-MyD88 block | NOD2 RIPK2 PPI | Myeloid diff | GFP autofluor
Cc1[nH]c2ccccc2c1C(=O)/C=C\c1ccccc1Cl | + | -3.6 | -2.0 | 1.1 | i | 1.0
COc1nc(OC)nc(N2CCCCCC2)n1 | i | 13.0 | 1.6 | 6.1 | i | 0.7
Cc1ccc(NC(=O)c2ccc(NCCCN3CCC(C)CC3)c([N+](=O)[O-])c2)cc1F | i | 3.5 | 4.9 | 1.7 | i | 0.0
CNC(=O)c1c(NC(=O)c2ccc(S(=O)(=O)N3CCCc4ccccc43)cc2)sc2c1CCN(C)C2 | + | . | 6.5 | 7.4 | + | 0.0
COc1cc(S(=O)(=O)NC2CCCCC2)ccc1F | i | -2.2 | -11.5 | -9.7 | . | .
O=C(O)CCC(=O)NN1C(=O)c2ccccc2NC1c1ccco1 (stereo not given) | i | . | -4.6 | -13.6 | . | .
CN(C(=O)c1cc2sccc2n1C)C1CCCCC1 | + | 5.4 | 1.6 | -7.8 | i | 0.3
COc1cc(CC(=O)OCC(=O)NCc2ccco2)cc(OC)c1OC | + | . | -8.3 | 4.2 | i | 0.5
Oc1ccc(-c2cnc3c(Nc4cccc(OC(F)(F)C(F)F)c4)nccn23)cc1 | + | . | . | 2.8 | i | 0.0
Cc1ccc(C)c2sc(NC(=O)c3ccc(N4C(=O)CCC4=O)cc3)nc12 | i | -2.5 | 4.1 | -4.8 | . | .
O=C(Nc1cccc2ccccc12)C1CCN(C(=O)Cc2ccccc2)CC1 | . | 0.0 | -9.7 | -1.0 | i | 0.0
CCCSc1nc(C)c2cc(C)cc(C)c2n1 | + | 5.7 | 10.9 | -8.0 | i | 0.0
Cc1ccccc1NC(=S)Nc1ccccn1 | i | . | -8.9 | -12.6 | i | 0.6
COc1ccc2c(c1)C(=O)N1[C@H]3c4cc(C)ccc4OC[C@@H]3[C@H](c3ccccc3)[C@]1(C)C(=O)N2 | + | . | -9.5 | -2.5 | i | 0.0
CC(=O)c1c(C)[nH]c(C(=O)NNC(=O)COc2cc(C)ccc2C(C)C)c1C | i | . | -8.3 | 0.5 | i | 0.0
CNC(=O)c1c(Cl)cnn1-c1ccccc1 | i | -6.2 | . | -9.4 | . | .
Cc1ccc(Cn2c(=O)n(-c3ccccc3)c(=O)c3ccc(C(=O)NCc4ccco4)cc32)cc1 | i | -18.4 | 0.1 | 9.8 | i | 1.5
C[C@@H]1CN([C@@H](C)CO)C(=O)CCCn2nncc2CO[C@H]1CN(C)S(=O)(=O)c1ccc2ccccc2c1 | i | . | -8.7 | 2.6 | i | 0.0
Cc1oc(-c2ccccc2F)nc1CS(=O)(=O)CC(=O)NCCN(C)C1CCCCC1 | i | 1.2 | -3.5 | 0.0 | i | 0.5
O=C(Nc1cc(S(=O)(=O)N2CCOCC2)ccc1N1CCOCC1)c1ccc([N+](=O)[O-])s1 | i | . | 1.2 | -8.6 | . | .
CCCCn1nnnc1C1(C)CCC(=O)N1Cc1ccc(C)cc1 (stereo not given) | i | . | . | -18.6 | . | .
O=C(Nc1cccc2cccnc12)c1csc([C@@H]2O[C@H](CO)[C@H](O)[C@H](O)[C@H]2O)n1 | i | . | . | -44.6 | . | .
CCCCCCCCN1C(=O)[C@H](CC(=O)NCCCOCCCC)C[C@@]2(C(=O)OC)CC(C)(C)CC=C12 | i | . | . | -1.3 | . | .
Cc1ccc(S(=O)(=O)N2C[C@H]3C(=O)C[C@@H](c4ccccc4)N(S(=O)(=O)c4ccccc4[N+](=O)[O-])[C@H]3C[C@H]2c2ccccc2)cc1 | + | . | . | -5.5 | i | 0.3
O=C(c1ccc(S(=O)(=O)N2CCOCC2)cc1)N1CCN(c2ccc(F)cc2)CC1 | i | 2.3 | -2.8 | 3.2 | i | 0.0
O=c1cc(-c2ccc(O)cc2)oc2c(O)c(O)c(O)c(O)c12 | i | . | -5.8 | 0.1 | i | 0.7
